# Screens from PubChem BioAssay.
# AmpC detergent: qHTS Inhibitors of AmpC Beta-Lactamase (assay with detergent); AmpC hydrolysis of nitrocefin, absorbance 480 nm, 0.01% Triton; 370,000 compounds, 0.041% hits; Potency, µM (series often up to 114 µM), for inactives: at the highest dose activity change, negative = inhibition, actives largely listed as inhibitors; P00811; AID 485294, 2010;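 also: potency is read from the fitted curve at half-maximal effect; 0% = no-compound wells and -100% = no-enzyme wells; nearly all actives have a fitted effect of over 25% in size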
# Target sequence (P00811 whole entry, looked up): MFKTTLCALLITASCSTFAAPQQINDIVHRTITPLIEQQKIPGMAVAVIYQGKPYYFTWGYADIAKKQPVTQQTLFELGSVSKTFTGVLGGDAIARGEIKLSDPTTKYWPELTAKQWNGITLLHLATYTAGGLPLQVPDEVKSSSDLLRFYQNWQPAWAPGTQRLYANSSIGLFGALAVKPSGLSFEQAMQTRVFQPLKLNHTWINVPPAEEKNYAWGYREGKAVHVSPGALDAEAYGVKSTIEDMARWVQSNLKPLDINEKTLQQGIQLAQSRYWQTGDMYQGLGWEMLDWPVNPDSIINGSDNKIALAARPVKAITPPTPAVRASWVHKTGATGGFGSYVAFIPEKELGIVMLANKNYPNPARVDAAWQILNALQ
#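 AmpC (5.3 nM in the dispensed reagent) in 20 mM phosphate pH 7.0 with 0.01% (detergent screen) or 0.0001% Triton X-100 was preincubated with compounds for 15 min at room temperature. Nitrocefin was then added from an 800 uM solution, and hydrolysis was followed at 480 nm.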
# FMDV antiviral: High Throughput Screening for Foot and Mouth Disease Virus Antivirals | FMDV antiviral cell-based qHTS | Potency, µM (doses to about 57.9 µM), for the others: at the top dose activity change, negative = inhibition, actives largely listed as inhibitors | 410,000 compounds, 1.2% hits | AID 1159524, 2015; calls by dose curve; tested in HEK293T cells; also: read-out not given here; potency is read from the fitted curve at half-maximal effect; nearly all actives have a fitted effect of over 45% in size
# HCV inh: qHTS Assay for Inhibitors of Hepatitis C Virus (HCV); AID 651820, 2012; Potency, µM (doses to about 41.8 µM), for the others: at the highest dose activity change, negative = inhibition, most hits filed as inhibitors; Huh7.5.1 HCVcc-Cre infection, luciferase reporter, 44 h; 340,000 compounds, 3.4% hits; also: potency is read from the fitted curve at half-maximal effect
#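 Cells seeded at 1,000/well and cultured 4 h, then compounds added followed by HCVcc-Cre virus (~0.5 moi). After 44 h further culture, luciferase substrate was added, plates held 15 min at room temperature, and luminescence read for 15 sec.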
# AmpC no deterg: qHTS Inhibitors of AmpC Beta-Lactamase (assay without detergent); P00811; AmpC nitrocefin hydrolysis, absorbance 480 nm, 0.0001% Triton; Potency, µM (top dose mostly 57.1 µM), inactives show at the top dose activity change, negative = inhibition, hits mostly inhibitors; 330,000 compounds, 0.52% hits;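 also: potency is read from the fitted curve at half-maximal effect; plate controls were no compound for no effect and no enzyme for full effect; nearly all actives have a fitted effect of over 20% in size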
#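 20 mM phosphate pH 7.0 + 0.01% (detergent screen) or 0.0001% Triton X-100; 5.3 nM AmpC reagent; cpd preinc 15 min RT; nitrocefin (800 uM stock) to start; A480 q20 s × 4 min; Activity was normalised to no-enzyme and no-compound control wells.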
# HCMV antiviral: qHTS Assay for inhibitors of the human cytomegalovirus (HCMV); 410,000 compounds, 4.5% hits; HFF cells, HCMV-luciferase reporter, 72 h; active compounds read low; activity change, negative = inhibition, % at 57.5 µM; in the data active = activity change below about -60%; inconclusive = no clear call, values can overlap the other calls; inactive = above about -39%
#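 Luciferase read-out from HCMV-luciferase-infected HFFs (MOI 1 PFU/cell) 72 h post infection at 37C; compounds added after 16 h cell attachment; activity normalized between buffer-only basal and Salinomycin (10uM) inhibitor controls.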
# Active calls of the source: *; ? = inconclusive; nt = not tested or not shown; ! = not active in a repeat; [ ] = dose if it differs, or a comment. Shown are actives, neighbours in structure and some others; about 7.3% of the full set was active somewhere. Unless noted, calls follow the shape of the dose curve; as a rule, active = well fitted curve in the direction sought with a large enough effect; inconclusive = small, poorly fitted or top-dose-only effect, or another doubt; inactive = no such curve, though single readings can be large; an effect the other way counts as inactive or inconclusive. Unless noted, % is scaled to controls: 0 for no effect and ±100 for the full control effect.
SMILES,AmpC detergent,FMDV antiviral,HCV inh,AmpC no deterg,HCMV antiviral
NS(=O)(=O)c1ccc(CCNC(=O)c2ccc3c(c2)N(Cc2ccccc2)CCS3)cc1,-0.7%,2.8%,-11.9%,-32.0%,-64.2*
Cc1ccc(NC(=O)COc2ccc(CCO)cc2-n2nc3ccccc3n2)cc1C,-15.4%,-18.1%,12.6µM*,148.1%,?
COc1ccccc1N(C)S(=O)(=O)c1ccc(C(=O)Nc2cccc(Br)c2)cc1,nt,?,12.6µM*,-26.2%,46.1
CCC(NC(C)C)C(O)c1ccc(O)c(O)c1 (stereo not drawn),-11.3%,-12.6%,1.6%[8.37 µM],-23.9%,73.6
O=C1CN(C(=O)CSc2nc3cc(Cl)ccc3c(=O)n2Cc2ccccc2)c2ccccc2N1,-2.9%,-29.2%,11.2µM*,-35.6%,?
COC(=O)C1CCN(CC(=O)NC(=O)NC2CCCCC2)CC1,5.9%,-1.7%,14.5%,2.2%,-97.9*
Cc1nc2ccc(NC(=O)c3cccc(S(=O)(=O)N(C)c4ccccc4)c3)cc2s1,-5.5%,25.1µM*,10µM*,-2.8%,nt
CC(=O)CSc1ccc(-c2nc3ccccc3[nH]2)cn1,-17.9%,-76.3%,?,-34.5%,-22.9
CCOC(=O)c1c(C)n(-c2ccc(C)cc2)c2c(C(C(C)=O)C(=O)O)c(Br)c(O)c(O)c12 (stereo not drawn),-13.6%,0.0%,11.2µM*,0.2%,?
Fc1cccc(-c2oncc2-c2nnnn2-c2ccc(Cl)cc2)c1,-1.8%,-13.6%,5.9%,-6.3%,-66.9*
NC(c1ccccc1)c1cccs1 (stereo not drawn),nt,5.9%,nt,nt,43.2
Nc1nc(SCc2ccc([N+](=O)[O-])cc2)c2ncn([C@@H]3O[C@H](CO)[C@@H](O)[C@H]3O)c2n1,nt,-7.1%,nt,nt,nt
O=c1c(Br)ccc(Br)cc1Br,nt,20µM*,?,nt,-77.1*
CCOC(=O)N1CCC(NC(=O)c2cc(C(=O)Nc3ccc(OCC)cc3)ccc2CO)CC1,?,?,-21.6%,64.1%,-66.9*
COc1cc(C2C(C(=O)Nc3ccc(C)cc3C)=C(C)Nc3nc(SCc4ccccc4)nn32)cc(OC)c1OC (stereo not drawn),-5.9%,-1.7%,nt,nt,-74.1*
Cc1cccc[n+]1CC(=O)/C=C1\N(C)c2ccccc2C1(C)C,-4.7%,?,-30.2%,-4.3%,-94.5*
Fc1cccc(-c2cc3nc4c(c(N5CCC6(CC5)OCCO6)n3n2)CCCC4)c1,4.3%,nt,12.6µM*,-28.6%,13.6
CC1=C(C)/C(=N\OS(=O)(=O)c2ccccc2)C=CC1=O,1.2%,11.2µM*,12.6µM*,-19.6%,nt
CS(=O)(=O)c1cccc(-c2nnc(NC(=O)c3ccc4c(c3)OCCO4)o2)c1,17.1%,-4.0%,nt,nt,17.7
CCC(C)(C)C(=O)Nc1cc([N+](=O)[O-])ccc1F,?,-19.9%,-2.7%,-4.4%,-18.1
COc1ccc2ccccc2c1/C=N/NC(=O)c1nnn(-c2nonc2N)c1C(C)C,4.0%,-21.8%,-27.8%,-37.2%,1.2
COc1cc(C(=S)N2CCCC2)cc(OC)c1OS(=O)(=O)c1ccc(NC(C)=O)cc1,-9.3%,-16.4%,-26.5%,-15.6%,-22.9
COc1cc(/C=C(\C#N)C(=O)Nc2ccc3c(c2)OCCO3)ccc1O,0.8%,12.5%,?,-29.6%,?
Cc1ccc(S(=O)(=O)c2c(C)nn(C(C)(C)C)c2OC(=O)c2ccc(Br)o2)cc1,5.6%,?,?,2.4%,-64.3*
c1csc(CNc2ncnc3ccc(-c4ccc5c(c4)OCCO5)cc23)c1,?,-8.3%,nt,-22.9%,-11.7
SMILES,AmpC detergent,FMDV antiviral,HCV inh,AmpC no deterg,HCMV antiviral
COc1ccc(C2CC(=O)c3cnc(NC(=O)c4ccco4)nc3C2)cc1 (stereo not drawn),0.9%,-9.9%,15.5%,27.7%,-25.3
CN1/C(=C/C(=O)CSc2ccccc2C(=O)O)C(C)(C)c2ccccc21,-4.3%,0.0%,12.4%,-19.4%,20.3
CCOc1ccc(-c2nc(CSCC(=O)NCc3ccc(C)cc3)c(C)o2)cc1,1.9%,-4.5%,nt,nt,-68.6*
COc1ccc(-c2cc(C(=O)NCCc3ccccc3)c3c(-c4ccccc4)[nH]nc3n2)cc1,-3.0%,28.8%,nt,nt,-82.4*
CCOC(=O)c1c(S(=O)(=O)NCC(=O)Nc2cc(C)ccn2)c(C)n(C)c1C,2.8%,18.6%,6.5%,1.0%,8.4
O=C(NCc1cccnc1)C1c2ccccc2C(=O)N1C1CCCC1 (stereo not drawn),?,-14.2%,9.0%,20µM*,-7.1
CCN(Cc1ccncc1)Cc1ccc2c(c1)CN(C(=O)c1ccc(OC)cc1)CCO2,nt,-13.0%,nt,nt,nt
CC(C)(C)NC(=O)CSc1nc(Cc2ccccc2)nc2ccccc12,-7.4%,-1.2%,12.6µM*,36.4%,-66.8*
O=C(O)CCC(=O)Nc1ccc(C(=O)OCC(=O)c2ccc(Cl)cc2Cl)cc1,4.6%,-7.1%,4.8%,-29.8%,-23.7
O=[N+]([O-])c1c(NCc2ccccc2)cc(N2CCc3ccccc3C2)c2nonc12,?,-16.9%,1.41µM*,-22.4%,?
C/C(=N\NC(=O)C1(C)CC1(Br)Br)c1cccc(NC(=O)c2ccc(C)o2)c1 (stereo not drawn),-5.6%,?,nt,-1.0%,-13.1
COc1cc(=O)n2c(c1C(=O)N(C)Cc1nonc1C)CCN(Cc1cc(C)ccc1C)CC2,nt,-19.0%,nt,nt,nt
CCc1ccc(-c2nn(CC(=O)NCc3ccccc3)c3c2cnc2ccc(C)cc23)cc1,19.7%,3.9%,nt,nt,4.5
O=C(CSc1nnc2scc(-c3ccccc3)n12)Nc1nsc(-c2ccc(Cl)cc2)n1,nt,?,5.8%,nt,-72.8*
CCCCC(CC)C(=O)Nc1ncc([N+](=O)[O-])s1 (stereo not drawn),-0.9%,?,?,11.1%,-74.5*
CCC(C)NC(=O)c1c(C)oc2ncn(CC(C)C)c(=O)c12 (stereo not drawn),14.1%,-21.5%,nt,nt,-5.4
COc1cccc(CN2CCC3(CCC(CNC(=O)c4ccco4)O3)CC2)c1OC (stereo not drawn),nt,-4.6%,nt,nt,nt
CCOc1ccc(NC(=O)CSc2nnc(Cn3cnc([N+](=O)[O-])n3)n2CC)cc1,3.3%,-3.4%,5.8%,11.2%,-67.1*
COc1cc2c(cc1NC(=O)COc1ccc(Br)c(C)c1)oc1ccccc12,-5.6%,-4.1%,nt,nt,-7.0
COc1cc(C(=O)Nc2cc(OC)c(OC)c(OC)c2)ccc1OCc1c(C)noc1C,nt,-21.0%,11.2µM*,35.3%,276.6
COc1cc(-c2cnc3ccccc3c2)cc2c1OCCN(S(=O)(=O)C[C@]13CC[C@H](CC1=O)C3(C)C)C2,nt,-0.8%,nt,nt,nt
CCOc1ccc(NC(=O)CSc2nc3ccccc3c(=O)n2CCC(=O)NC2CCCCC2)cc1,-6.4%,-1.7%,nt,nt,0.0
O=C(Nc1cccc(-c2ccc(N3CCOCC3)nn2)c1)c1ccc([N+](=O)[O-])cc1,-7.3%,-1.6%,?,31.6µM*,31.5
CCOc1ccc(NC(=O)CN(C)C(=O)C2CCN(c3ncnc4sc(C)c(C)c34)CC2)cc1OCC,1.4%,?,nt,191.5%,-68.5*
